Results from the supplement of paper PMC10849652.
Of roughly 7,900 targets only a part is listed; those with a hit were picked by preference. About 0.6% of all pairs of compound and target were hits.

These targets were tested with c1cn2cc(-c3ccc4cn[nH]c4c3)nc(Nc3ccc(N4CCOCC4)cc3)c2n1 [entospletinib] (assay: log2 fold change, soluble protein after heating vs DMSO (PISA); higher = thermal stabilisation; K562 cells, 10 uM, 30 min; active = over 0.2 and 3.5 SD of the protein, either way, in both replicates (recomputed)).
In short: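 K562 cells at 2×10^6 cells/mL were exposed to 10 μM compound for 30 min, then aliquots were heated for 3 min across 48°C-58°C, pooled, and extracted in PBS containing 0.5% NP-40 at 4°C. The supernatant after 21,000xg for 90 min was taken as soluble protein and measured by TMTpro 16plex LC-MS/MS with channel sums equalised. Thermal stability is reported relative to control samples, with values from duplicates. Fold changes are given on a log2 scale.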

Sequence of UniProt Q15021 (Q15021 whole entry, looked up): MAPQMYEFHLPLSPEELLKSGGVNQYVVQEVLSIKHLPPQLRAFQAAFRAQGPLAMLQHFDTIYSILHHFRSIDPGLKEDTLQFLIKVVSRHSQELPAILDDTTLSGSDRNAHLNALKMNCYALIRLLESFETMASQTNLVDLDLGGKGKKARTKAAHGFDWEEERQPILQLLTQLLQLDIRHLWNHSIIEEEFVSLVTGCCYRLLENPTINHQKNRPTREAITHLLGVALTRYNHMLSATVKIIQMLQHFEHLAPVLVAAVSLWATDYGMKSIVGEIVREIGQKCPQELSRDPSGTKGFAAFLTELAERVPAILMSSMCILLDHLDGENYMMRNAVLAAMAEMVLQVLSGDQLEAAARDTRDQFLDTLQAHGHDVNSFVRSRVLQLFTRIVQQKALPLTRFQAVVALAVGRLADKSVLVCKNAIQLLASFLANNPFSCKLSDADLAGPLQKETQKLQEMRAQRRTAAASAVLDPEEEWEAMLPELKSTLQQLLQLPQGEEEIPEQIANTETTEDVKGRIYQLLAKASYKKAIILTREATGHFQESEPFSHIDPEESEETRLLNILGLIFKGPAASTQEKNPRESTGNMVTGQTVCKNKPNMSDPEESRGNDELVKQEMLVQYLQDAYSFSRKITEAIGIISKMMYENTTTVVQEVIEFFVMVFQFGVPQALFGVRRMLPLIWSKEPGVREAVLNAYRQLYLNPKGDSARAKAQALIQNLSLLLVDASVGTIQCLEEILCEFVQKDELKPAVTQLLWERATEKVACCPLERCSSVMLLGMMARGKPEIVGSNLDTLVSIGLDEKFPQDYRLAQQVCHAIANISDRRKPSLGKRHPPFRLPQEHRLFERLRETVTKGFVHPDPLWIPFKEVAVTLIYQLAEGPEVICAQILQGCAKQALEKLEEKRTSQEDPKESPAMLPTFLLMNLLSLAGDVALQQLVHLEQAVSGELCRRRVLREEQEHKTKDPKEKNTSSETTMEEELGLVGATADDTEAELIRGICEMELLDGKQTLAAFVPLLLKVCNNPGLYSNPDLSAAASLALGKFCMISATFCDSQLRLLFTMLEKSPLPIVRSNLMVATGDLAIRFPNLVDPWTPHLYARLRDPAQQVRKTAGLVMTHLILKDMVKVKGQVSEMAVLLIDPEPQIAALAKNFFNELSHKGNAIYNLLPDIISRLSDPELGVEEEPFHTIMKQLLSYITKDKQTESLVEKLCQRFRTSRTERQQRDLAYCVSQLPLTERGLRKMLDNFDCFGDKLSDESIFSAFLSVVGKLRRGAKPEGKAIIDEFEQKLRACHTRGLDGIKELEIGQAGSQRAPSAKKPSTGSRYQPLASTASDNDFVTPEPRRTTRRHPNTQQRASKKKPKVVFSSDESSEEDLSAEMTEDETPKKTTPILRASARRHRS
Sequence of UniProt Q9NWU1 (Q9NWU1 whole entry, looked up): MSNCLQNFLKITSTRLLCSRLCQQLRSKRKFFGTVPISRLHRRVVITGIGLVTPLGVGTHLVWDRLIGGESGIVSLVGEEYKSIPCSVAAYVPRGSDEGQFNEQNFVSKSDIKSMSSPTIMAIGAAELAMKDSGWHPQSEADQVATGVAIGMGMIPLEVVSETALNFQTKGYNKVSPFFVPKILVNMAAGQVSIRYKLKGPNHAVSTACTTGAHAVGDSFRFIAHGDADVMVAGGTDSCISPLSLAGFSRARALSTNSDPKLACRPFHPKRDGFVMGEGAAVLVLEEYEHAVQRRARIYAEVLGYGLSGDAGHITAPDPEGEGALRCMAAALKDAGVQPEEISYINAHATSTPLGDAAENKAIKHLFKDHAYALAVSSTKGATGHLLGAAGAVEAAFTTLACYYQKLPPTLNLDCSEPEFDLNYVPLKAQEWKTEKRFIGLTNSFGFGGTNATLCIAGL
Sequence of UniProt Q9NRP0 (Q9NRP0 whole entry, looked up): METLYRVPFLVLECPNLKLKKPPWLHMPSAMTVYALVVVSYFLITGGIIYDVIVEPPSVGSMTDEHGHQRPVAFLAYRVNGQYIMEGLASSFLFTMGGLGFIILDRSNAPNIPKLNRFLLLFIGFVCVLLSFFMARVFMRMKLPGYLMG
Sequence of UniProt B2RBV5 (B2RBV5 whole entry, looked up): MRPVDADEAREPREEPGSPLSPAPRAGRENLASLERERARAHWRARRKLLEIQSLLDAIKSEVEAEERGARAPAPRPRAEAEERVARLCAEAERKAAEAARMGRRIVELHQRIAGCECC
Sequence of UniProt Q9BZF1 (Q9BZF1 whole entry, looked up): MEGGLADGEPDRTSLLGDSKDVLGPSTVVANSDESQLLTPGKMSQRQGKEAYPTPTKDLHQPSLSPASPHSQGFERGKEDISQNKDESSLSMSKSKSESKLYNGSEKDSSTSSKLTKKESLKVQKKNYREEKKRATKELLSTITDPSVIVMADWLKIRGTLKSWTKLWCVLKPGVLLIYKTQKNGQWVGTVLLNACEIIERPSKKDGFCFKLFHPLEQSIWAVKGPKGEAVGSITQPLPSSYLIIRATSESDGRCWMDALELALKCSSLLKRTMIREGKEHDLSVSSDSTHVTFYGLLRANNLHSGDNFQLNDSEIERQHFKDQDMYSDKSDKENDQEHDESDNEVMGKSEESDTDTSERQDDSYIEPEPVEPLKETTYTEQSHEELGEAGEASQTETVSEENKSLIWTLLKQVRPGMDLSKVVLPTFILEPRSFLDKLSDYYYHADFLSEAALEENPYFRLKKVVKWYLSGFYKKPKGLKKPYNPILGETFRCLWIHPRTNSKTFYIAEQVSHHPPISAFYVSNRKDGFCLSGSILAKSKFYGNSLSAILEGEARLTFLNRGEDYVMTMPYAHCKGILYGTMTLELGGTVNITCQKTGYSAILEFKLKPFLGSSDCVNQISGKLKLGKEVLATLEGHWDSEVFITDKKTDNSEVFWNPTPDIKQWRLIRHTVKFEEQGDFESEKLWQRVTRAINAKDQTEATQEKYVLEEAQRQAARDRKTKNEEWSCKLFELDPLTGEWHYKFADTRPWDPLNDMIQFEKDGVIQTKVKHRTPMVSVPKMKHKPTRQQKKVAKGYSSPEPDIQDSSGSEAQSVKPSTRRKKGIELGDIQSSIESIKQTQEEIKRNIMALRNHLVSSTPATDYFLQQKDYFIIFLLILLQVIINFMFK
Sequence of UniProt Q86WC4 (Q86WC4 whole entry, looked up): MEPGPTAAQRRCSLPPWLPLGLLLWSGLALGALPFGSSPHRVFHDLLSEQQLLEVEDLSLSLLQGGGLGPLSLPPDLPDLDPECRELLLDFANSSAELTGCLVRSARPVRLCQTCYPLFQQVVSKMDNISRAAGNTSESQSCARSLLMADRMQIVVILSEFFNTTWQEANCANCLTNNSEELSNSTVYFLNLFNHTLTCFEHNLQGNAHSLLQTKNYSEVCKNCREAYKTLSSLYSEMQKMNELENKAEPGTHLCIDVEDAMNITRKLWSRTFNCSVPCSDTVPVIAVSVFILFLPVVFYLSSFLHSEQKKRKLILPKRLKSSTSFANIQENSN
Sequence of UniProt Q9Y5B8 (Q9Y5B8 whole entry, looked up): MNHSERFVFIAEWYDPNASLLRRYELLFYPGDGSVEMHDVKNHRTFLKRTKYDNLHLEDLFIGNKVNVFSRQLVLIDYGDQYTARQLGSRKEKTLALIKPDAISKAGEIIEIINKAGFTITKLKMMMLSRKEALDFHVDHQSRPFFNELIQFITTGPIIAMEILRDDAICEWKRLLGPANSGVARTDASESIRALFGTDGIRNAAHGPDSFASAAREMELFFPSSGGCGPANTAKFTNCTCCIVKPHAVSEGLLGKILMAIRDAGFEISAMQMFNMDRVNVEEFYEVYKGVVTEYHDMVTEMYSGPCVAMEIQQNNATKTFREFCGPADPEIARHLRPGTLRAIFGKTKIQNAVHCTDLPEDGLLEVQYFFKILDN
Sequence of UniProt O14524 (O14524 whole entry, looked up): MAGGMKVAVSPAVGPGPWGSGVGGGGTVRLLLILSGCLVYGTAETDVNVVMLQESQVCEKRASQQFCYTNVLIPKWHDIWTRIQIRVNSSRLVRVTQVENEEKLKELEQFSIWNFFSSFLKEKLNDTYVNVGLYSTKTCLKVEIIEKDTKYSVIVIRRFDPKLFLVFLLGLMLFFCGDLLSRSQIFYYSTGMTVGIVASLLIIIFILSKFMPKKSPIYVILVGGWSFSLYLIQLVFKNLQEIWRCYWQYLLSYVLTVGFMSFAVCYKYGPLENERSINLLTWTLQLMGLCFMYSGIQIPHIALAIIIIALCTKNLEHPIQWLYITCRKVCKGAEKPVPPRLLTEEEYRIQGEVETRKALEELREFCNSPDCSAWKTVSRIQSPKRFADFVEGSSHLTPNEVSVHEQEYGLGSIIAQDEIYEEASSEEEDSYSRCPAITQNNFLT
Sequence of UniProt Q15102 (Q15102 whole entry, looked up): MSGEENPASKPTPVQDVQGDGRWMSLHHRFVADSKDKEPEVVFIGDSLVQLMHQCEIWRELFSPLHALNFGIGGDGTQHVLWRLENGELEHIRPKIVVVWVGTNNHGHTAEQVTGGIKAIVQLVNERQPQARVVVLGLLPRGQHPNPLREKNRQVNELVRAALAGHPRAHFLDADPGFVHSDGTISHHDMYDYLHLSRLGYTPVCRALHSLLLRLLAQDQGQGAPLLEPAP
Sequence of UniProt P68402 (P68402 whole entry, looked up): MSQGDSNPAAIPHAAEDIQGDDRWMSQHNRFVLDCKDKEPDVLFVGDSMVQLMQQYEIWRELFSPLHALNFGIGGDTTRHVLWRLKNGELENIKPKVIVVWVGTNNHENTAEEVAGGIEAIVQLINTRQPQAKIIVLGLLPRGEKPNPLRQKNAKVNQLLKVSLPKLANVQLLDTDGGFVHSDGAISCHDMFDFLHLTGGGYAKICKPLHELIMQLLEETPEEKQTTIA
Sequence of UniProt Q96MF7 (Q96MF7 whole entry, looked up): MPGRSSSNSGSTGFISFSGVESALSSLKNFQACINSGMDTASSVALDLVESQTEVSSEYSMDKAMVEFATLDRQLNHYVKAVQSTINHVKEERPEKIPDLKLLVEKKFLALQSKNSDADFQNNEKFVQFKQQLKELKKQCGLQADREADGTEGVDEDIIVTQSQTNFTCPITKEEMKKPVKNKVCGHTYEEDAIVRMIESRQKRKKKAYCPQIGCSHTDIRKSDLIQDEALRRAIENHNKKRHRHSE

Target | log2 fold change
MT-ND1 (UniProt P03886) | 0.1 (inactive)
ORC3 isoform 2 (UniProt Q9UBD5) | 0.114 (inactive)
OTUD6B (UniProt Q8N6M0) | -0.028 (inactive)
NMT1 (UniProt P30419) | 0.04 (inactive)
NOS1AP (UniProt O75052) | -0.337 (inactive)
MYLK (UniProt Q15746) | -0.041 (inactive)
NPEPPS (UniProt P55786) | -0.007 (inactive)
NUDT16 (UniProt Q96DE0) | 0.044 (inactive)
NUP160 (UniProt Q12769) | 0.03 (inactive)
PAFAH1B2 (UniProt P68402) | 0.022 (inactive)
NAPG (UniProt Q99747) | 0.037 (inactive)
MRPS15 (UniProt P82914) | 0.044 (inactive)
MRPS5 (UniProt P82675) | 0.044 (inactive)
NME7 (UniProt Q9Y5B8) | -0.022 (inactive)
NCAPD2 (UniProt Q15021) | 0.031 (inactive)
MRPS17 (UniProt Q9Y2R5) | 0.118 (inactive)
NOL7 (UniProt Q9UMY1) | 0.033 (inactive)

Target | log2 fold change
NA (UniProt B2RBV5) | -0.058 (inactive)
NUDCD2 (UniProt Q8WVJ2) | -0.005 (inactive)
NDUFA7 (UniProt O95182) | 0.027 (inactive)
PAFAH1B3 (UniProt Q15102) | 0 (inactive)
OSTM1 (UniProt Q86WC4) | 0.118 (inactive)
MRPL34 (UniProt Q9BQ48) | 0.047 (inactive)
MRPS10 (UniProt P82664) | 0.054 (inactive)
NEDD4L (UniProt Q96PU5) | 0.046 (inactive)
NSMCE2 (UniProt Q96MF7) | -0.052 (inactive)
OSBPL8 (UniProt Q9BZF1) | 0.084 (inactive)
OSTC (UniProt Q9NRP0) | 0.034 (inactive)
OXSM (UniProt Q9NWU1) | -0.023 (inactive)
NUP205 (UniProt Q92621) | -0.041 (inactive)
NIPSNAP3B (UniProt Q9BS92) | -0.03 (inactive)
NELFA (UniProt Q9H3P2) | -0.005 (inactive)
NEMP1 (UniProt O14524) | -0.121 (inactive)
MITD1 (UniProt Q8WV92) | -0.133 (inactive)
